According to PubChem BioAssay (NCI):
The panel holds about 83,000 compounds, 20% with a hit somewhere; the sample as a whole holds those more often.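 96-well plates, one dose, 48 hours. Percent growth reported; active if below 10.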 Unmarked numbers belong to inactive results. The source made the active and inactive calls.

How the values were obtained:
Experiment in all cases: NCI-60 one-dose screen, 48 h (100 = growth as untreated, 0 = no growth, -100 = all killed)
Details in all cases: 10 µM unless noted
NCI-H23 lung = test system: NCI-H23 lung
NCI-H226 lung = test system: NCI-H226 lung
NCI-H322M lung = test system: NCI-H322M lung
HOP-62 NSCLC = test system: HOP-62 NSCLC
NCI-H460 lung = test system: NCI-H460 lung
HOP-92 NSCLC = test system: HOP-92 NSCLC
NCI-H522 lung = test system: NCI-H522 lung
A549/ATCC NSCLC = test system: A549/ATCC NSCLC
786-0 renal = test system: 786-0 renal
COLO 205 colon = test system: COLO 205 colon

## COc1ccc(C2CC(c3cccc(Nc4ccncc4)c3)=NN2c2ccc(Cl)cc2)cc1 (stereo not given)
NCI-H23 lung
  growth: 83%
NCI-H226 lung
  growth: 88.8%
NCI-H322M lung
  growth: 73.7%
HOP-62 NSCLC
  growth: 25.3%
NCI-H460 lung
  growth: -85.9% (active)
HOP-92 NSCLC
  growth: 51.5%
NCI-H522 lung
  growth: -23% (active)
A549/ATCC NSCLC
  growth: 35.9%
786-0 renal
  growth: 102%
COLO 205 colon
  growth: -65.9% (active)

## CCCCc1ccc(Nc2nnc(SCC(=O)NC(=O)NCC)s2)cc1
NCI-H23 lung
  growth: 97.3%
NCI-H226 lung
  growth: 95.7%
NCI-H322M lung
  growth: 81.5%
HOP-62 NSCLC
  growth: 96%
NCI-H460 lung
  growth: 102%
HOP-92 NSCLC
  growth: 61.4%
NCI-H522 lung
  growth: 87.7%
A549/ATCC NSCLC
  growth: 109%
786-0 renal
  growth: 95.9%
COLO 205 colon
  growth: 202%

## CCc1c(Nc2ccc(C)cc2)[nH]c(N)nc1=S
NCI-H23 lung
  growth: 97%
NCI-H226 lung
  growth: 95.3%
NCI-H322M lung
  growth: 106%
HOP-62 NSCLC
  growth: 98.1%
NCI-H460 lung
  growth: 106%
HOP-92 NSCLC
  growth: 108%
NCI-H522 lung
  growth: 96.9%
A549/ATCC NSCLC
  growth: 101%
786-0 renal
  growth: 104%
COLO 205 colon
  growth: 109%

## CCCCCCCCCCN=C(N)N=C(N)N
NCI-H23 lung
  growth: 29.4%
NCI-H226 lung
  growth: 47.4%
NCI-H322M lung
  growth: 80.9%
HOP-62 NSCLC
  growth: 50.6%
NCI-H460 lung
  growth: 40.6%
HOP-92 NSCLC
  growth: 21.2%
NCI-H522 lung
  growth: 53%
A549/ATCC NSCLC
  growth: 70.1%
786-0 renal
  growth: 26.2%
COLO 205 colon
  growth: 32%

## COc1ccc(-c2nc3sccn3c2/C=C/C(=O)c2cc(OC)c(OC)c(OC)c2)cc1
NCI-H23 lung
  growth: 59.9%
NCI-H226 lung
  growth: 87.4%
NCI-H322M lung
  growth: 69.4%
HOP-62 NSCLC
  growth: 79.1%
NCI-H460 lung
  growth: 47%
HOP-92 NSCLC
  growth: -1.77% (active)
NCI-H522 lung
  growth: 5.02% (active)
A549/ATCC NSCLC
  growth: 60.4%
786-0 renal
  growth: 78.3%
COLO 205 colon
  growth: 79.2%

## CCCCCCCCCCCCCCCC(=O)OC[C@@]1(O)C[C@@]23CC[C@@H]4C(C)(C)CCC[C@@]4(C)[C@@H]2CC[C@H]1C3
NCI-H23 lung
  growth: 102%
NCI-H226 lung
  growth: 98.3%
NCI-H322M lung
  growth: 114%
HOP-62 NSCLC
  growth: 106%
NCI-H460 lung
  growth: 98.4%
HOP-92 NSCLC
  growth: 117%
NCI-H522 lung
  growth: 89.3%
A549/ATCC NSCLC
  growth: 103%
786-0 renal
  growth: 27.9%
COLO 205 colon
  growth: 112%

## Nc1c(C(=O)Nc2ccc(Cl)cc2)cc(-c2nc3ccccc3s2)c(=O)n1NS(=O)(=O)c1ccc(Cl)cc1
NCI-H23 lung
  growth: 92.7%
NCI-H226 lung
  growth: 86.4%
NCI-H322M lung
  growth: 93.8%
HOP-62 NSCLC
  growth: 102%
NCI-H460 lung
  growth: 106%
HOP-92 NSCLC
  growth: 96.2%
NCI-H522 lung
  growth: 91.3%
A549/ATCC NSCLC
  growth: 104%
786-0 renal
  growth: 101%
COLO 205 colon
  growth: 105%

## CCN(CC)CCCCCCNc1cc(OC)cc2cccnc12
NCI-H23 lung
  growth: 85.5%
NCI-H226 lung
  growth: 97.4%
NCI-H322M lung
  growth: 96%
HOP-62 NSCLC
  growth: 92.1%
NCI-H460 lung
  growth: 32.6%
HOP-92 NSCLC
  growth: 85.2%
NCI-H522 lung
  growth: 5.26% (active)
A549/ATCC NSCLC
  growth: 80.3%
786-0 renal
  growth: -50.7% (active)
COLO 205 colon
  growth: -68.9% (active)

## O=C(O)CCCCCCCCCCCCCCC(=O)O
NCI-H23 lung
  growth: 103%
NCI-H226 lung
  growth: 85.3%
NCI-H322M lung
  growth: 100%
HOP-62 NSCLC
  growth: 99.1%
NCI-H460 lung
  growth: 110%
HOP-92 NSCLC
  growth: 85.1%
NCI-H522 lung
  growth: 89.6%
A549/ATCC NSCLC
  growth: 90.5%
786-0 renal
  growth: 102%
COLO 205 colon
  growth: 108%

## COc1cc2c(cc1[N+](=O)[O-])-c1ccc([N+](=O)[O-])cc1/C2=N\O
NCI-H23 lung
  growth: 88.2%
NCI-H226 lung
  growth: 66%
NCI-H322M lung
  growth: 113%
HOP-62 NSCLC
  growth: 110%
NCI-H460 lung
  growth: 84%
HOP-92 NSCLC
  growth: 100%
NCI-H522 lung
  growth: 51.2%
A549/ATCC NSCLC
  growth: 83.5%
786-0 renal
  growth: 79.6%
COLO 205 colon
  growth: 79.6%

## C[C@H]1[C@H](C)CC[C@]2(CO)CC[C@]3(C)C(=CC[C@@H]4[C@@]5(C)Cc6c([nH]c7ccccc67)C(C)(C)[C@@H]5CC[C@]43C)[C@H]12
NCI-H23 lung
  growth: 74.6%
NCI-H226 lung
  growth: 76.9%
NCI-H322M lung
  growth: 72.3%
HOP-62 NSCLC
  growth: 89%
NCI-H460 lung
  growth: 66.8%
HOP-92 NSCLC
  growth: 101%
NCI-H522 lung
  growth: -12.7% (active)
A549/ATCC NSCLC
  growth: 81%
786-0 renal
  growth: 76.1%
COLO 205 colon
  growth: 95.1%

## C[C@]12C[C@H]1CC[C@]1(C)[C@@H]2CC[C@@]23C[C@H](CC[C@H]21)[C@@](O)(CO)C3
NCI-H23 lung
  growth: 98.5%
NCI-H226 lung
  growth: 96.8%
NCI-H322M lung
  growth: 94.2%
HOP-62 NSCLC
  growth: 109%
NCI-H460 lung
  growth: 94.3%
HOP-92 NSCLC
  growth: 92.9%
NCI-H522 lung
  growth: 87%
A549/ATCC NSCLC
  growth: 99.6%
786-0 renal
  growth: -80.1% (active)
COLO 205 colon
  growth: 109%

## c1ccc(N2N=C(c3cccc(Nc4ccncc4)c3)CC2c2ccc3c(c2)OCO3)cc1 (stereo not given)
NCI-H23 lung
  growth: 61.1%
NCI-H226 lung
  growth: 77.7%
NCI-H322M lung
  growth: 42.7%
HOP-62 NSCLC
  growth: 23.5%
NCI-H460 lung
  growth: -48.5% (active)
HOP-92 NSCLC
  growth: 25.6%
NCI-H522 lung
  growth: 17.9%
A549/ATCC NSCLC
  growth: 21.1%
786-0 renal
  growth: 81%
COLO 205 colon
  growth: -53% (active)

## CC1(C)CCCN1CCCN1c2ccccc2Sc2ccc(Cl)cc21
NCI-H23 lung
  growth: 72.5%
NCI-H226 lung
  growth: 82.9%
NCI-H322M lung
  growth: 74.1%
HOP-62 NSCLC
  growth: 77%
NCI-H460 lung
  growth: 60.8%
HOP-92 NSCLC
  growth: 62.9%
NCI-H522 lung
  growth: 76.6%
A549/ATCC NSCLC
  growth: 83.8%
786-0 renal
  growth: 54.2%
COLO 205 colon
  growth: 43.6%

## CN1CCN(C(=O)OCc2nc3c(N4CCOCC4)nc(-c4ccccc4)nc3n2C)CC1
NCI-H23 lung
  growth: -77.1% (active)
NCI-H226 lung
  growth: -66.7% (active)
NCI-H322M lung
  growth: 58.2%
HOP-62 NSCLC
  growth: 4.63% (active)
NCI-H460 lung
  growth: -46.9% (active)
HOP-92 NSCLC
  growth: -63.5% (active)
NCI-H522 lung
  growth: -35.3% (active)
A549/ATCC NSCLC
  growth: 6.44% (active)
786-0 renal
  growth: -83.3% (active)
COLO 205 colon
  growth: -53% (active)

## O=C1NC(=O)C(=Cc2cn(Cc3ccccn3)c3ccccc23)C(=O)N1
NCI-H23 lung
  growth: 103%
NCI-H226 lung
  growth: 79.7%
NCI-H322M lung
  growth: 105%
HOP-62 NSCLC
  growth: 92.7%
NCI-H460 lung
  growth: 11.9%
HOP-92 NSCLC
  growth: 95.8%
NCI-H522 lung
  growth: 92.6%
A549/ATCC NSCLC
  growth: 76.3%
786-0 renal
  growth: 100%
COLO 205 colon
  growth: 54.4%

## CC1(C)[C@H](O)CC[C@]2(C)[C@@H]1CC[C@@]13C[C@@H](CC[C@H]12)[C@@](O)(CO)C3
NCI-H23 lung
  growth: 105%
NCI-H226 lung
  growth: 99.7%
NCI-H322M lung
  growth: 113%
HOP-62 NSCLC
  growth: 103%
NCI-H460 lung
  growth: 104%
HOP-92 NSCLC
  growth: 126%
NCI-H522 lung
  growth: 92.1%
A549/ATCC NSCLC
  growth: 107%
786-0 renal
  growth: -45% (active)
COLO 205 colon
  growth: 119%

## CN1CCN(c2c(F)cc(NC3=C(Cl)C(=O)c4ncccc4C3=O)cc2F)CC1
NCI-H23 lung
  growth: 82.8%
NCI-H226 lung
  growth: 97.1%
NCI-H322M lung
  growth: 108%
HOP-62 NSCLC
  growth: 111%
NCI-H460 lung
  growth: 107%
HOP-92 NSCLC
  growth: 41%
NCI-H522 lung
  growth: -9.58% (active)
A549/ATCC NSCLC
  growth: 109%
786-0 renal
  growth: 101%
COLO 205 colon
  growth: 64.7%

## CC(N)C(=O)NNc1n[nH]c(=S)n1N (stereo not given)
NCI-H23 lung
  growth: 100%
NCI-H226 lung
  growth: 97.1%
NCI-H322M lung
  growth: 92%
HOP-62 NSCLC
  growth: 106%
NCI-H460 lung
  growth: 103%
HOP-92 NSCLC
  growth: 94.6%
NCI-H522 lung
  growth: 98%
A549/ATCC NSCLC
  growth: 102%
786-0 renal
  growth: 95.8%
COLO 205 colon
  growth: 111%

## O=C(Nc1nc(-c2ccc(Br)cc2)cs1)c1cc(-c2ccc(Br)cc2)nc2ccc(Cl)cc12
NCI-H23 lung
  growth: 69.7%
NCI-H226 lung
  growth: 76.3%
NCI-H322M lung
  growth: 89.9%
HOP-62 NSCLC
  growth: 80.1%
NCI-H460 lung
  growth: 88.3%
HOP-92 NSCLC
  growth: 71.7%
NCI-H522 lung
  growth: 76.9%
A549/ATCC NSCLC
  growth: 84.8%
786-0 renal
  growth: 94.3%
COLO 205 colon
  growth: 84.5%

## C=C(C)[C@@H]1CC[C@]2(C(=O)NCC(=O)OC)CC[C@]3(C)[C@H](CC[C@@H]4[C@@]5(C)Cc6c([nH]c7ccccc67)C(C)(C)[C@@H]5CC[C@]43C)[C@@H]12
NCI-H23 lung
  growth: 68.6%
NCI-H226 lung
  growth: 63.5%
NCI-H322M lung
  growth: 85.8%
HOP-62 NSCLC
  growth: 82.8%
NCI-H460 lung
  growth: 74.6%
HOP-92 NSCLC
  growth: 91.1%
NCI-H522 lung
  growth: 60.5%
A549/ATCC NSCLC
  growth: 60.7%
786-0 renal
  growth: 75%
COLO 205 colon
  growth: 86.1%

## Clc1nc(Cl)c2ncn(CCOCCn3cnc4c(Cl)nc(Cl)nc43)c2n1
NCI-H23 lung
  growth: -78.5% (active)
NCI-H226 lung
  growth: -74.2% (active)
NCI-H322M lung
  growth: -97.1% (active)
HOP-62 NSCLC
  growth: -71.8% (active)
NCI-H460 lung
  growth: -62.8% (active)
HOP-92 NSCLC
  growth: -93.2% (active)
NCI-H522 lung
  growth: -85.4% (active)
A549/ATCC NSCLC
  growth: -76.2% (active)
786-0 renal
  growth: -92.9% (active)
COLO 205 colon
  growth: -65.2% (active)
